A short description of assay [1]: S. cerevisiae growth inhibition in permissive medium (OD615), pilot counter-assay for S. cerevisiae lifespan shortening project, permissive growth control (AID 705;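 active means growth inhibition above 25% in both replicates, a cutoff set 3 SD above the mean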). To be noted: OD615, 24 h, at 10 µM, hits give high values.
The nature of assay [2]: doxorubicin toxicity protection in MRP-1 cells – H69AR cells, CellTiter-Glo, duplicate, MRP-1 activator project, pilot screen (AID 807).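 Further: compound pretreatment 18-22 h then 72 h combined with doxorubicin; 0% = doxorubicin alone and 100% = vehicle without doxorubicin.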 To be noted: H69AR viability with doxorubicin, CellTiter-Glo luminescence; at 10 µM; hits give high values. In general terms: Cellular ATP, detected with luciferase, serves as a proxy for viable cell number.
The nature of assay [3]: viability of HCT116 without oncogenic beta-catenin – human colon tumor cells, pilot screen (AID 823;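 active means cell viability at or below a set limit in both duplicate runs, the limit being the all-compound median minus 4 SD, cut at about 23% in these data, passing the limit was not always enough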;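 further: 0% = wells killed by 20 µM Hyamine and 100% = untreated DMSO cell wells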). Conditions: HCT116 beta-catenin knockout viability, CellTiter-Glo, 60 h; at 10 µM; hits give low values.
Assay [4] in a line: RAM pathway blockade in budding yeast – dse1pr::URA3 reporter, 5-FOA selection, pilot screen (AID 869;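 active means inhibition over a set limit, the all-compound mean plus 3 SD, in both replicate runs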;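 further: 0% = DMSO wells with no growth and 100% = 10 µM 1-NA-PP1 with full growth; RAM network block rescues cells from 5-FOA so hits raise OD615 growth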). To be noted: S. cerevisiae dse1pr::URA3 5-FOA growth, OD615, 2 d; at 10 µM; hits give high values; strain carries analog-sensitive mutant Cbk1 kinase.
A short description of assay [5]: RAM signaling pathway blockade in yeast – S. cerevisiae, Pdr1DBD-CYC8 efflux-inhibited sensitized strain, primary screen (AID 1298;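 active means RAM network inhibition above 8.4% in each of two replicates, 3 SD over the compound average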;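 further: 0% = DMSO untreated cells without growth and 100% = 10 µM 1-NA-PP1 full growth; higher means more yeast growth rescued from 5-FOA killing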). Conditions: S. cerevisiae cbk1-as DSE1-URA3 strain, 5-FOA growth OD615, 2 d; at 50 µM; hits give high values.
Assay [6] can be described thus: S. cerevisiae growth inhibition in restrictive medium, OD615, pilot screen, restrictive growth control, yeast lifespan reduction project (AID 706;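 active means growth inhibition above a set limit, 3 SD over mean compound inhibition, in both replicates, cut at about 43% in these data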;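 further: modified DeaD lifespan yeast strain shifted to restrictive glucose medium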). Conditions: OD615, 48 h, at 10 µM, hits give high values.
The nature of assay [7]: viability of PTEN-null HCT116 cells – cell-based, HCT116 clonal line, CellTiter-Glo, pilot screen (AID 824;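 active means viability at or below 27.92% in each of two runs, the all-compound median minus 4 SD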;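 further: 0% = 20 µM Hyamine control and 100% = vehicle cell control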). To be noted: HCT116 PTEN-deleted viability, 60 h, at 10 µM, hits give low values.

Values without a mark were called inactive. Results filed as inconclusive are left out. The source made the active and inactive calls.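 How the source made its calls, unless noted: active means viability increase at or above a cutoff of the median across tested compounds plus 3 SD (cut at about 8.5% in these data, passing the limit was not always enough); inconclusive means some gains above the cutoff, reason not given; inactive means the rest.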

With `CCCc1nc2sc3c(SCC(=O)NCc4ccco4)ncnc3c2c2c1CCC2`, the growth inhibition in assay [1] was -1.16%. The viability increase in assay [2] is -6.5%. For the same molecule, in assay [3], the viability was 47.4%. The inhibition in assay [4] was 2.37%. In assay [5], the RAM network inhibition is 4.21%.

Turning to `CCOc1ccc2nc(N3CCC(C(=O)N4CCN(c5ncccn5)CC4)CC3)sc2c1`, in assay [6], the growth inhibition is 25.2%. Besides, in assay [2], the viability increase is -3.04%. For the same molecule, the viability in assay [3] is 82.1%; in assay [7], 90.9%. Besides, the inhibition in assay [4] is 1.76%. The RAM network inhibition in assay [5] was -1.59%.

For the molecule `COc1ccc(OCC(=O)Nc2cc(OC)cc(OC)c2)cc1`, the growth inhibition in assay [6] is 7.43%. Further, the viability increase in assay [2] was -3.71%. Also, the viability in assay [3] was 88.7%; in assay [7], 93.9%. Also, the inhibition in assay [4] is -0.89%. The RAM network inhibition in assay [5] was -2.47%.

For `CCc1ccc(Cn2nnc(C(=O)NCc3ccccc3OC)c2N)cc1`, the growth inhibition in assay [6] is 5.92%. Moreover, in assay [2], the viability increase is -2.2%. The values for the viability in assay [3] and in assay [7] were 95% and 92%, respectively. Also, the inhibition in assay [4] is 1.81%. In assay [5], the RAM network inhibition was 4.95%.

On to `O=C(Nc1nc2c(s1)CCCC2)c1ccc2ncsc2c1`, for which the growth inhibition in assay [1] was 14.5%. For the same molecule, the viability increase in assay [2] was -2.76%. Also, the results for the viability in assay [3] and in assay [7] were 68.4% and 76.7%, respectively. Besides, the inhibition in assay [4] is -0.135%. In addition, in assay [5], the RAM network inhibition was 0.27%.

Take `Cn1c(C(=O)N2CCC(C(=O)N3CCN(Cc4ccc5c(c4)OCO5)CC3)CC2)cc2sccc21`: the growth inhibition in assay [1] was -9.98%. Besides, in assay [2], the viability increase is -2.38%. Also, the viability in assay [3] is 70.9%; in assay [7], 71.1%. Also, the inhibition in assay [4] is 1.03%. Moreover, in assay [5], the RAM network inhibition was 3.95%.

For `Clc1ccccc1CSc1nnc(-c2ccccn2)n1Cc1ccco1`, the growth inhibition in assay [1] is -5.1%. Also, the viability increase in assay [2] was -5.33%. Besides, the viability in assay [3] was 74.8%; in assay [7], 79%. Also, the inhibition in assay [4] is 1.92%. The RAM network inhibition in assay [5] is 2.52%.

Consider `CSc1nc(-c2ccccc2)nc2[nH]ccc(=O)c12`, for which the growth inhibition in assay [6] is -18.3%. In addition, the viability increase in assay [2] is -3.93%. For the same molecule, the viability in assay [3] was 76%; in assay [7], 80.6%. Moreover, in assay [4], the inhibition was 0.065%. In addition, the RAM network inhibition in assay [5] was 1.4%.

Turning to `COc1ccc(OC)c(C2CC(=O)N3CN(c4cccc(Cl)c4)CSC3=C2C#N)c1` (stereo not given), in assay [1], the growth inhibition is 1.31%. For the same molecule, the viability increase in assay [2] was -2.23%. Besides, the viability in assay [3] is 100%; in assay [7], 95.4%. Moreover, the inhibition in assay [4] was 2.46%. Further, the RAM network inhibition in assay [5] was 8.89%.

With `COC(=O)Cn1c(=NC(=O)CSC(C)=O)sc2ccccc21`, in assay [1], the growth inhibition is 4.79%. In addition, the viability increase in assay [2] is -1.9%. Moreover, the viability in assay [3] is 98.5%; in assay [7], 101%. Moreover, the inhibition in assay [4] is 2.89%. Moreover, the RAM network inhibition in assay [5] was 5.91%.

Take `CC(=O)C(Sc1ccc2nnc(-c3ccc(C)cc3)n2n1)C(C)=O`: the growth inhibition in assay [1] was 1.31%. Also, in assay [2], the viability increase was -4.69%. The viability in assay [3] is 101%; in assay [7], 95.3%. For the same molecule, the inhibition in assay [4] is 2.04%. In addition, the RAM network inhibition in assay [5] was 6.06%.

Take `Cn1cccc1Cc1nnc(SCC(=O)NC2CCCC2)n1CCc1ccccc1`: the growth inhibition in assay [1] was -1.71%. For the same molecule, the viability increase in assay [2] is -0.59%. Besides, the viability in assay [3] is 101%; in assay [7], 96.8%. For the same molecule, the inhibition in assay [4] is 1.71%. Further, the RAM network inhibition in assay [5] was 6.53%.

Turning to `CC(=O)NC1(NC(C)=O)CCN(C)C(c2ccccc2)C1C` (stereo not given), the growth inhibition in assay [6] was -6.19%. Moreover, in assay [2], the viability increase was -2%. For the same molecule, the viability in assay [3] was 98.2%; in assay [7] it was 100%. Moreover, the inhibition in assay [4] is 1.46%. For the same molecule, the RAM network inhibition in assay [5] was 1.13%.

Consider `Cc1cc(/C=N/n2cnnc2)c(C)n1-c1ccc(OCc2ccccc2F)cc1`, for which the growth inhibition in assay [1] was -0.03%. In assay [2], the viability increase was -6.9%. The viability in assay [3] is 8.8% (active); in assay [7], 13.7% (active). In assay [4], the inhibition is 1.2%. Also, the RAM network inhibition in assay [5] was 11.1%.

Turning to `COc1ccc(NC(=O)CSc2nnc(Cn3c(=O)sc4ccccc43)n2C)c(OC)c1`, the growth inhibition in assay [1] was 2.11%. The viability increase in assay [2] was -4.82%. Further, the viability is 101% in assay [3] and 92.7% in assay [7]. Moreover, the inhibition in assay [4] is -0.285%. The RAM network inhibition in assay [5] is 1.01%.

As to `c1ccc(Cc2nnc3sc(-c4ccco4)nn23)cc1`, in assay [6], the growth inhibition is 68.7% (active). Besides, the viability increase in assay [2] was -5.05%. For the same molecule, the results for the viability in assay [3] and in assay [7] were 108% and 94.7%, respectively. Further, in assay [4], the inhibition was 1.98%. Besides, in assay [5], the RAM network inhibition was 5.97%.

Regarding `COc1ccc(Br)cc1C1CC(=O)N2CN(C)CSC2=C1C#N` (stereo not given), the growth inhibition in assay [1] was 4.76%. Moreover, the viability increase in assay [2] is -4.75%. Also, the viability was 81.6% in assay [3] and 78.3% in assay [7]. Besides, the inhibition in assay [4] was 0.03%. Also, the RAM network inhibition in assay [5] is 1.82%.

For the molecule `CC(=O)NC(=S)c1c(N)n(Cc2ccccc2)c(=O)n(C)c1=O`, in assay [1], the growth inhibition is 19.2%. The viability increase in assay [2] is -3.97%. Further, the viability in assay [3] was 84.6%; in assay [7], 80%. In addition, in assay [4], the inhibition was 0.92%. Moreover, in assay [5], the RAM network inhibition was 4.62%.

As for `COC(=O)c1cc(CSc2nc3ccc(C)cc3[nH]2)oc1C`, the growth inhibition in assay [6] was 4.74%. Besides, the viability increase in assay [2] was -0.15%. Besides, the figures for the viability in assay [3] and in assay [7] were 46.6% and 63.5%, respectively. In addition, the inhibition in assay [4] is 0.105%. In assay [5], the RAM network inhibition is 4.81%.

On to `COc1ccc(OCc2nnc3n2N=C(c2ccc(Br)cc2)CS3)cc1`, for which, in assay [1], the growth inhibition was 3.29%. Also, the viability increase in assay [2] is 2.18%. Besides, the results for the viability in assay [3] and in assay [7] were 70% and 72.2%, respectively. The inhibition in assay [4] was 0.955%. In addition, in assay [5], the RAM network inhibition is 3.18%.

Consider `O=c1c2ccccc2[nH]c(=S)n1Cc1cccnc1`, for which the growth inhibition in assay [1] is 6.04%. For the same molecule, the viability increase in assay [2] is -0.83%. Besides, the figures for the viability in assay [3] and in assay [7] were 103% and 92.5%, respectively. The inhibition in assay [4] is -0.605%. Besides, the RAM network inhibition in assay [5] is 1.73%.

As usually defined, the viability is a read-out of living cells in per cent, often relative to untreated cells. The inhibition is the relative decrease from the control value, in per cent.

(Values after PubChem BioAssay.)
